Compound activity from PubChem BioAssay.
Bead autofluor: flagged as autofluorescent in microsphere protease counterscreen. compound autofluorescence counterscreen, microsphere flow cytometry; active compounds read high. fluorescence intensity (no concentration beside the values). hit rate 3.1% among 360,000. AID 624483; in the data active = fluorescence intensity above about 16000; inconclusive = no clear call, values can overlap the other calls
GDH-TPI counter-1: inhibits GDH-TPI coupling enzymes, artifact for Mtb FBA screen | GDH-TPI coupled enzyme counterscreen, NADH absorbance | inhibition, % at 4.8 µM | hit rate 1.2% among 360,000 | AID 588335; in the data active = inhibition above about 30%
FBA Mtb inh: inhibitors of M. tuberculosis fructose-bisphosphate aldolase | P9WQA3 | purified M. tuberculosis FBA, fluorescence read-out | inhibition, % at 1 µM | hit rate 2.3% among 360,000; in the data active = inhibition above about 27%
Target sequence (P9WQA3 whole entry, looked up): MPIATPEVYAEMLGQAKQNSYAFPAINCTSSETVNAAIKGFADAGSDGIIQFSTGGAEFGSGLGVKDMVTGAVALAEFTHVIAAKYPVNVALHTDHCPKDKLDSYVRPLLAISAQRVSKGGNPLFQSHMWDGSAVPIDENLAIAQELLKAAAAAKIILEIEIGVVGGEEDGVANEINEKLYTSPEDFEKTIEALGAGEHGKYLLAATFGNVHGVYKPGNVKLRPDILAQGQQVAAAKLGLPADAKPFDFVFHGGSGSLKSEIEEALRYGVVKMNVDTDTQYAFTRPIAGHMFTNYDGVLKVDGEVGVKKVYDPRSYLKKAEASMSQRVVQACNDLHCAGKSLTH
BoNT-F LC inh: BoNT F light chain protease inhibition; AID 588497; inhibition, % at 10 µM; Multiplex microsphere protease cleavage assay, flow cytometry; hit rate 0.22% among 360,000; in the data active = inhibition above about 35%, passing the limit was not always enough; inconclusive = no clear call, values can overlap the other calls
Anthrax LF prot: anthrax lethal factor protease inhibition; multiplex microsphere protease cleavage assay, LF; inhibition, % at 10 µM; hit rate 0.12% among 360,000
BoNT-A LC inh2: BoNT A light chain protease inhibition | inhibition, % at 10 µM | AID 588499 | hit rate 0.17% among 360,000 | multiplex microsphere protease substrate cleavage, flow cytometry
Mtb FBA confirm: confirmation of M. tuberculosis fructose-bisphosphate aldolase inhibitors | purified M. tuberculosis FBA, fluorescence read-out | inhibition, % at 1 µM | shares compounds with FBA Mtb inh | hit rate 78% among 5,600; in the data active = inhibition above about 27%
GDH-TPI counter-2: counter-screen for M. tuberculosis FBA inhibitors: GDH-TPI coupled enzyme inhibition | GDH-TPI coupled enzyme counterscreen, fluorescence | inhibition, % at 1 µM | hit rate 81% among 5,600 | shares compounds with FBA Mtb inh; in the data active = inhibition above about 10%
GDH-TPI DR: counter-screen for M. tuberculosis FBA inhibitors: GDH-TPI dose response | shares compounds with FBA Mtb inh | GDH-TPI coupled enzyme assay, fluorescence, artifact counterscreen | IC50, µM | hit rate 79% among 170; call rule not given here
Of the large screens only hits and unclear results are named; the others gave an inactive call (follow-up assays come after a bar, where shown). Sampled rows, rich in hits. Any-hit rate of the full collection: about 6.7%. Cut-off read from the data, not from the text of the source, unless noted: active = inhibition above about 30%; inconclusive = no clear call, values can overlap the other calls; inactive = below that.

COc1ccc2oc(C(=O)OCC(=O)NC3CCCCC3)c(C)c2c1	FBA Mtb inh 39.0 (no result: Bead autofluor, BoNT-F LC inh, Anthrax LF prot, BoNT-A LC inh2) | Mtb FBA confirm 89.8 | GDH-TPI counter-2 78.3
COc1cccc(-c2c(-c3cc(OC)cc(OC)c3)n(C)c3ccc(-c4ccc5[nH]ccc5c4)cc23)c1	FBA Mtb inh 42.2 | Mtb FBA confirm active | GDH-TPI counter-2 active
COc1ccc(CNC(=O)c2ccc3c(c2)N(C)CCS3)cc1	FBA Mtb inh 52 | Mtb FBA confirm 86 | GDH-TPI counter-2 59
Cc1ccc(-n2nnnc2SCn2nnc3ccccc3c2=O)cc1	none
Cc1ccccc1OCC(=O)N1CCC2(CC1)CC(=O)c1ccccc1O2	Bead autofluor inconclusive
O=C1[C@H]2C(c3ccccc3)=NN(c3ccccc3)[C@H]2C(=O)N1c1ccccc1	FBA Mtb inh 31 | Mtb FBA confirm 67 | GDH-TPI counter-2 59
Cc1cc(N=Cc2c(O)n(-c3cccc(Cl)c3)c(=O)c3ccccc23)no1	FBA Mtb inh 57 | Mtb FBA confirm 106 | GDH-TPI counter-2 83
CCCS(=O)(=O)N1CCC(C(=O)NCc2ccc(F)cc2)CC1	none
COc1ccccc1N1CCN(Cc2ccccc2F)CC1	none
COc1ccccc1NC(=O)NNC(=O)c1ccc2ccccc2c1O	FBA Mtb inh 32 | Mtb FBA confirm 143 | GDH-TPI counter-2 113
CCOc1ccc2oc(-c3ccccc3)c(C(=O)N3CCN(CCO)CC3)c2c1	FBA Mtb inh 41.9 | Mtb FBA confirm 93.2 | GDH-TPI counter-2 89.7
CCOc1cc(C2C3=C(CCCC3=O)N(CC(=O)O)C3=C2C(=O)CCC3)ccc1OC	BoNT-F LC inh inconclusive
Cc1nc(Cl)sc1C(=O)Nc1ccccc1	none
COc1cccc(OCC(=O)N(Cc2nc(-c3ccc(Cl)cc3)no2)C(C)C)c1	none
COc1cc(/C=C/C(=O)Nc2ccc3[nH]c(=O)[nH]c3c2)cc(OC)c1OC	none
COCCN(Cc1ccccc1)P(=O)(O)c1ccccc1OCC(=O)O	none
COc1ccc2[nH]c3c(N4CCc5ccccc5C4)ncnc3c2c1	FBA Mtb inh 40, BoNT-F LC inh inconclusive | Mtb FBA confirm inactive | GDH-TPI counter-2 inactive
O=C1NC(=O)c2cc([N+](=O)[O-])cc3cccc1c23	none
CC(C)Cc1[nH]c(=O)c(C#N)c2c1CCC2	FBA Mtb inh 52 | Mtb FBA confirm active | GDH-TPI counter-2 169
COc1cccc(-c2nn(C)c3sc(C(=O)NCc4ccccn4)cc23)c1	FBA Mtb inh 80.1 | Mtb FBA confirm inactive | GDH-TPI counter-2 inactive
COc1ccc(CCC2CCNCC2)cc1	none
CCOC(=O)c1cc(-c2ccccc2)sc1NC(=O)C(C)C	FBA Mtb inh 36.8 | Mtb FBA confirm 125.3 | GDH-TPI counter-2 112.7
O=C(c1cc2c(s1)-c1ccccc1OC2)N1CCN(c2ccccn2)CC1	none
Cc1ccc(F)cc1-c1nc(NCC2CC2)nc2ccsc12	FBA Mtb inh 46 | Mtb FBA confirm 70 | GDH-TPI counter-2 56
CS(=O)(=O)NN1C(=O)c2ccccc2NC1c1cccc(O)c1 (stereo unspecified)	FBA Mtb inh 40.9 | Mtb FBA confirm 111.9 | GDH-TPI counter-2 81.0
CC1CCCN(C(=O)c2cccc(S(=O)(=O)NCc3ccccc3)c2)C1 (stereo unspecified)	none
O=C(NCC1CCCO1)c1ccc(NC(=O)c2ccc(Br)cc2)cc1 (stereo unspecified)	none
COC(=O)C1C2c3ccccc3OC1(C)N=c1s/c(=C/c3cnn(C)c3C)c(=O)n12 (stereo unspecified)	none
COc1ccccc1C1C2=C(CCCC2=O)N(CC(=O)O)C2=C1C(=O)CCC2	FBA Mtb inh 40 | Mtb FBA confirm inactive | GDH-TPI counter-2 inactive
Cc1ccc2cc3cc(C(=O)NCCCN4CCc5ccccc5C4)oc3nc2c1	GDH-TPI counter-1 35, FBA Mtb inh 70 | Mtb FBA confirm 184 | GDH-TPI counter-2 134
COc1cc2oc(=O)ccc2cc1[C@@H](O)[C@@H]1OC(C)(C)OC1(C)C	FBA Mtb inh 29 | Mtb FBA confirm 79 | GDH-TPI counter-2 40
O=C(NCCCN1CCOCC1)c1cc(-c2ccc(Cl)s2)nc2ccccc12	FBA Mtb inh 63.8 | Mtb FBA confirm 172.2 | GDH-TPI counter-2 145.2
CCCCOc1ccc(N(CC(=O)NCC2CCCO2)C(=O)CCC(=O)Nc2nccs2)cc1 (stereo unspecified)	none
N=c1oc2cc(O)ccc2cc1C(=O)Nc1ccc(F)cc1	FBA Mtb inh 90.5 | Mtb FBA confirm 160.1 | GDH-TPI counter-2 133.7
N#Cc1nc(-c2ccccc2Cl)oc1N1CCCCC1	none
Cc1ccsc1CNS(=O)(=O)c1ccc(F)cc1	none
CN=C1SC(CC(=O)Nc2ccccc2F)C(=O)N1C (stereo unspecified)	none
CC(C)N1CC(O)=C(c2nc3ccccc3c(=O)[nH]2)C1=N	FBA Mtb inh 44 | Mtb FBA confirm active | GDH-TPI counter-2 170
COc1ccc(C(=O)C(CCC(CNC(C)(C)C)C(=O)c2ccc(OC)cc2)CNC(C)(C)C)cc1 (stereo unspecified)	none
Cc1ccc(-c2ccc(CO)o2)cc1N	FBA Mtb inh 30 | Mtb FBA confirm 187 | GDH-TPI counter-2 121
O=C(CN(c1ccccn1)S(=O)(=O)c1ccc(F)cc1)Nc1ccc(F)cc1F	FBA Mtb inh 34.7 | Mtb FBA confirm 116.9 | GDH-TPI counter-2 90.1
CCNC(=O)COC(=O)c1ccc(-c2nc3ccccc3s2)s1	FBA Mtb inh 59.1 | Mtb FBA confirm active | GDH-TPI counter-2 active
Cc1cc(C)nc(NS(=O)(=O)c2ccc(NC(=O)c3nn(-c4ccccc4)ccc3=O)cc2)n1	none
CCCCn1c(O)c(C(CC)=Nc2ccc(OC)cc2OC)c(=O)[nH]c1=O	none
COC(=O)C(C)Oc1cc(C)cc2oc(=O)c3c(c12)CCC3 (stereo unspecified)	FBA Mtb inh 74 | Mtb FBA confirm active | GDH-TPI counter-2 active
NC(=O)c1cccn1Cc1cccc(Cl)c1	none
COC(=O)c1ccc2c(c1)N(C)CCS2	none
CC1CC(C)CN(C(=O)c2cc3c(=O)n4ccccc4nc3s2)C1 (stereo unspecified)	FBA Mtb inh 52.7 | Mtb FBA confirm active | GDH-TPI counter-2 active
CCn1ccnc1CN(C)Cc1cn[nH]c1-c1ccc(F)cc1F	FBA Mtb inh 91 | Mtb FBA confirm inactive | GDH-TPI counter-2 inactive
CCC(=O)c1ccc(OCC(=O)NCC2COc3ccccc3O2)cc1 (stereo unspecified)	none
